Bioassay records (PubChem BioAssay)
PREPL inhibitor – PREPL enzyme inhibitors, primary screen, biochemical, fluorescence polarization. recombinant PREPL, fluorescence polarization activity-based probe. inhibition, % at 5.96 µM. actives 0.68% (n = 320,000); in the data active means inhibition above about 43%;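 further: 0% = enzyme with DMSO and 100% = wells lacking enzyme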
PME-1 primary – PME-1 inhibitors via competitive probe labeling, primary screen, biochemical, fluorescence polarization, FP-Rh probe, HTS | recombinant PME-1 | inhibition, % at 5.9 µM | actives 0.53% (n = 320,000) | AID 2130, 2009;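 active means inhibition above the campaign mean of all compounds plus 3 SD, cut at about 26% in these data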;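 further: competitive labeling of PME-1 active site by serine hydrolase directed probe; 0% = PME-1 with DMSO and 100% = wells lacking PME-1 enzyme; inhibitors block probe labeling so polarization falls and inhibition rises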
Target sequence (Q9Y570 whole entry, looked up): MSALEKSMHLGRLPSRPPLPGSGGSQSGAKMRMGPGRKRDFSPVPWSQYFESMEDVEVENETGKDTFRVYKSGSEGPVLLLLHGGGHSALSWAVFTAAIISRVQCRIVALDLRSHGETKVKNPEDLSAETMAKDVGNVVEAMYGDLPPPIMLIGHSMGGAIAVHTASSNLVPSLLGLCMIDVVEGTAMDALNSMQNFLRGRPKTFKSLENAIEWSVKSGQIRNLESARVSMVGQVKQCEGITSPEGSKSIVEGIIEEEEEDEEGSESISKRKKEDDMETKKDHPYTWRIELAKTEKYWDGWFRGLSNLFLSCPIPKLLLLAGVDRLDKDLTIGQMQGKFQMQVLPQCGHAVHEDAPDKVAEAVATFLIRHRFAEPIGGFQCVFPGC
Fam108B inh – mouse Fam108B serine hydrolase inhibitors, primary screen, counter-screen for RBBP9 inhibitor project, biochemical, fluorescence polarization; inhibition, % at 9.51 µM; recombinant Fam108B, FP-Rh probe fluorescence polarization; actives 0.33% (n = 300,000); AID 1947, 2009;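 active means inhibition above the screen mean inhibition plus 3 SD, computed separately per campaign, cut at about 18% in these data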;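 further: inhibitors lower polarization as less probe binds the enzyme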
LYPLA1 counter – LYPLA1 inhibitors, primary screen, counter-screen for PME1 inhibitor project, biochemical, fluorescence polarization, FP-Rh probe ABPP; Acyl-protein thioesterase 1 (Homo sapiens), O75608; recombinant LYPLA1; inhibition, % at 5.9 µM; actives 0.16% (n = 320,000); AID 2174, 2009;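 active means inhibition above the mean of all tested compounds plus 3 SD, set per campaign, cut at about 14% in these data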;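 further: inhibitors block serine hydrolase probe labeling of LYPLA1 so polarization falls; 0% = enzyme with DMSO and 100% = wells lacking LYPLA1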
LYPLA2 counter – LYPLA2 inhibitors, primary screen, counter-screen for PME1 inhibitor project, biochemical, fluorescence polarization, FP-Rh probe ABPP | Acyl-protein thioesterase 2 (Homo sapiens), O95372 | inhibition, % at 5.9 µM | actives 0.38% (n = 320,000) | recombinant LYPLA2;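 active means inhibition above the screen-wide mean plus 3 SD, limit set per campaign, cut at about 26% in these data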;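 further: 0% = LYPLA2 with DMSO and 100% = wells lacking LYPLA2 enzyme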
Target sequence (O95372 whole entry, looked up): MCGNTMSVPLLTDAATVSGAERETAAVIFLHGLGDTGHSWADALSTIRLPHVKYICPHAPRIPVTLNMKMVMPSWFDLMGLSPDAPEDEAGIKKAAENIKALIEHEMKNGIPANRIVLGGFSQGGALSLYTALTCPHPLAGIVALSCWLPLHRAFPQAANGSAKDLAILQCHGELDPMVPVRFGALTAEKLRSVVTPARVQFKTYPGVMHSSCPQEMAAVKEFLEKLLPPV
LYPLA1 confirm – LYPLA1 inhibitors, retest, confirmation, counter-screen for PME1 inhibitor project, biochemical, fluorescence polarization, FP-Rh probe ABPP | shares compounds with LYPLA1 counter | recombinant LYPLA1 | inhibition, % at 5.9 µM | actives 69% (n = 480);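 active means mean inhibition across replicates above the hit cutoff set in the primary screen, cut at about 15% in these data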;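 further: loss of FP-Rh probe labeling of LYPLA1 seen as lower polarization; 0% = LYPLA1 with DMSO and 100% = wells lacking LYPLA1 enzyme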
LYPLA2 confirm – LYPLA2 inhibitors, retest, confirmation, counter-screen for PME1 inhibitor project, biochemical, fluorescence polarization, FP-Rh probe ABPP; actives 72% (n = 1,100); shares compounds with LYPLA2 counter; AID 2232, 2010; recombinant LYPLA2; inhibition, % at 5.9 µM;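 active means mean inhibition across replicates above the hit cutoff set in the primary screen, cut at about 26% in these data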;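 further: blocked labeling of the enzyme by serine hydrolase FP-Rh probe lowers polarization; 0% = enzyme with DMSO and 100% = wells lacking LYPLA2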
Starred values were filed as active, the others as inactive; . = no result given; ! = not confirmed by another sample. Most compounds without a hit are left out; they make up all but 1.3% or so of the library.

SMILES	PREPL inhibitor	PME-1 primary	Fam108B inh	LYPLA1 counter	LYPLA2 counter	LYPLA1 confirm	LYPLA2 confirm
O=C(COC(=O)C1CC2C=CC1C2)Nc1cccc(S(=O)(=O)N2CCCCCC2)c1 (configuration not stated)	-2	6	-2	37*	17	46*	.
COn1c(-c2ccccc2)nc2ccc(Cl)cc21	2	3	-1	50*	-3	-1	.
COc1ccccc1CNC(=O)C(NC(=O)c1ccccc1C)C(C)C (configuration not stated)	1	-3	-3	2	0	.	.
O=C(c1nc2ccccn2c1CN1CCCC(OCc2ccccc2)C1)N1CCCC1 (configuration not stated)	10	-1	2	1	-6	.	.
COc1ccc(CN2CCN(Cc3cccc(Oc4ccccc4)c3)CC2)c(OC)c1OC	6	0	3	21*	26*	31*	21
Clc1cccc(N2CCN(CCNc3nc4ccccc4n4cnnc34)CC2)c1	24	5	0	17*	67*	32*	62*
Oc1ccc(-c2nc(-c3ccc(F)cc3)c(-c3ccncc3)[nH]2)cc1	6	-3	4	3	2	.	.
NS(=O)(=O)c1ccc(CCNC(=O)c2cc([N+](=O)[O-])ccc2N2CCCCC2)cc1	9	2	-1	78*	30*	77*	14
NC(=O)C1CCN(c2ncnc3c2c(-c2ccccc2)cn3-c2ccccc2)CC1	13	5	-2	17*	18	19*	.
COc1ccc(-c2nc3scc(-c4ccc(OC)c(OC)c4)c3c(=O)o2)cc1	9	20	-1	0	7	.	.
O=C1NCCN(Cc2cccc(Oc3ccccc3)c2)C1CC(=O)N1CCCO1 (configuration not stated)	8	-7	-1	-1	-3	.	.
O=C(CSCc1ccccc1Br)Nc1ccccc1	-3	3	-3	16*	37*	32*	47*
CCC(=O)N1CCN(c2ccc(NC(=S)NC(=O)c3ccc(OC)c([N+](=O)[O-])c3)cc2)CC1	5	7	1	56*	63*	70*	81*
Cc1cc(O)ccc1N/C=C1\CCCC1=O	33	24	8	19*	15	3	.
COc1ccc(S(=O)(=O)N(C)CC(=O)N2CCN(c3ccc(F)cc3)CC2)cc1OC	9	3	-2	22*	37*	21*	33*
c1ccc2c(c1)nc(NCCN1CCOCC1)c1nncn12	1	1	-1	6	9	.	.
NS(=O)(=O)c1ccc(CCNC(=O)COC(=O)c2ccc([N+](=O)[O-])o2)cc1	8	.	.	.	.	.	.
CC(C(=O)NC1CCCCC1)N1CCN(S(=O)(=O)c2cccs2)CC1 (configuration not stated)	24	-1	.	1	6	.	.
COc1ccc(COCC(O)CN2CCC(CN3C(=O)c4cccc5cccc(c45)C3=O)CC2)cc1OC (configuration not stated)	24	3	0	3	5	.	.
CCn1c(CSc2nc3ccccc3[nH]2)nc2cc(C(=O)O)ccc21	15	19	12	20*	24	14	.
Nc1nc(NCc2ccco2)nc(N2CCN(Cc3ccccc3)CC2)c1[N+](=O)[O-]	-6	5	0	29*	48*	42*	48*
O=C1Cc2ccccc2C(c2ccc(Br)cc2)N1 (configuration not stated)	-1	-1	-2	22*	30*	29*	27*
CCCCc1cc(=O)oc2cc(OCc3nn[nH]n3)c(Cl)cc12	-5	0	5	22*	17	21*	.
Cc1ccc(C(=O)N2CCN(c3ccc(NC(=O)c4cccs4)cc3)CC2)cc1	18	8	3	-4	8	.	.
O=C(COC(=O)c1ccc(C(F)(F)F)cc1)Nc1cccc(S(=O)(=O)N2CCCCC2)c1	10	-46	.	-31	-62	.	.
SMILES	PREPL inhibitor	PME-1 primary	Fam108B inh	LYPLA1 counter	LYPLA2 counter	LYPLA1 confirm	LYPLA2 confirm
Cc1ccc(NC(=O)c2cccc3cccnc23)cc1	-8	-2	-1	3	0	.	.
CCCOC(=O)C(C)n1cnc2scc(-c3ccc(C)cc3)c2c1=O (configuration not stated)	22	-6	11	0	4	.	.
Cc1cc(OCC(=O)NCCCN2CCOCC2)c2c(C)c(C)c(=O)oc2c1	4	5	1	4	4	.	.
O=C(CN1C(=O)COc2ccccc2C1=O)c1ccc2c(c1)OCCO2	-2	-2	-3	-4	9	.	.
CCCC(=O)N/N=C1\CS(=O)(=O)N(C)c2ccsc21	-1	-7	-2	-5	-13	.	.
COc1cccc(/C=N/n2c(N)c(S(=O)(=O)c3cccs3)c3nc4ccccc4nc32)c1OC	-6	-7	-10	2	5	.	.
N#Cc1c(NC(=O)CN2CCN(C(=O)c3ccco3)CC2)sc2c1CCCCC2	16	2	0	51*	18	56*	.
C=C[C@]1(C)C[C@@H](OC(=O)CSCCN(CC)CC)[C@]2(C)C(C)CC[C@]3(CCC(=O)[C@H]32)[C@@H](C)[C@@H]1O (some centres not stated)	30	-3	2	15*!	0	3	.
CN1CCN(C2CCN(c3ccc(Nc4nnc(Cl)c(Nc5ccccc5S(C)(=O)=O)n4)c(OC(CF)CF)c3)CC2)CC1	27	.	.	.	.	.	.
Cn1cccc1C(=O)/C(C#N)=C/c1ccc(F)cc1	5	-1	-6	1	5	.	.
Cc1[nH][nH]c(=O)c1N=Nc1ccc(Br)c(Cl)c1	14	11	10	24*	11	18*	.
O=C(OCCc1cc2ccccc2c(=O)o1)c1ccc(C(F)(F)F)cc1	-32	-2	.	-3	-2	.	.
CC/C=C(\NC(C)=O)c1ccccc1	5	-1	.	3	10	.	.
COc1ccc(C(=O)NC(=S)Nc2ccc(N3CCOCC3)c(Cl)c2)cc1[N+](=O)[O-]	12	1	-6	50*	60*	54*	61*
CC(C)CNC(=O)c1cccc(NC(=O)c2ccc3c(c2)C(=O)N(C)C3=O)c1	-11	3	0	26*	15	27*	.
CCC(C)NC(=O)Cn1c(=O)sc2ccccc21 (configuration not stated)	0	3	1	-2	-1	.	.
